Data as given in PubChem BioAssay AID1159580 (chemical genetic matrix, 2015).
The whole screen tested about 5,500 compounds, of which about 2,000 (36%) were called active. Inconclusive results (about 18%) are left out. The list shows a part of the results. Unmarked numbers belong to inactive results. Cut-off read from the data, not from the text of the source: active = normalized growth mostly below about 0.91 (no sharp cut-off); inconclusive = no clear call, values can overlap the other calls; inactive = mostly above about 0.92.

Test: chemical genetic growth profiling, strain panel (AID 1159580);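 note: tested at 20 µM; growth read once vehicle control cultures reached saturation at 30 °C; 1 = growth at the plate median or of vehicle wells; lower values mean less growth of the strain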
Conditions: S. cerevisiae deletion strains, growth OD
[1] = locus YAL013W, strain DEP1, active compounds read low
[2] = locus YBR229C, strain ROT2, active compounds read low
[3] = locus YCL061C, strain MRC1, active compounds read low
[4] = locus YDL101C, strain DUN1, active compounds read low
[5] = locus YDR150W, strain NUM1, active compounds read low
[6] = locus YEL061C, strain CIN8, active compounds read low
[7] = locus YGR078C, strain PAC10, active compounds read low
[8] = locus YGR229C, strain SMI1, active compounds read low
[9] = locus YHR030C, strain SLT2, active compounds read low
[10] = locus YHR087W, strain rtc3, active compounds read low
[11] = locus YJR043C, strain POL32, active compounds read low
[12] = locus YJR075W, strain HOC1, active compounds read low
[13] = locus YLR039C, strain RIC1, active compounds read low
[14] = locus YLR058C, strain SHM2 (second series), active compounds read low
[15] = locus YLR085C, strain ARP6, active compounds read low
[16] = locus YLR262C, strain YPT6, active compounds read low
[17] = locus YML094W, strain GIM5, active compounds read low
[18] = locus YMR219W, strain ESC1, active compounds read low
[19] = locus YMR263W, strain SAP30, active compounds read low
[20] = locus YNL153C, strain GIM3, active compounds read low
[21] = locus YNL298W, strain CLA4 (second series), active compounds read low
[22] = locus YNL322C, strain KRE1, active compounds read low
[23] = locus YNR030W, strain Alg12, active compounds read low
[24] = locus YOL006C, strain TOP1, active compounds read low
[25] = locus YPL055C, strain LGE1, active compounds read low
[26] = locus YPL241C, strain CIN2, active compounds read low
[27] = locus YPR135W, strain CTF4, active compounds read low

SMILES: COC(=O)c1ccc(S(=O)(=O)NCc2ccccc2)n1C
- normalized growth [1]: 1.01
- normalized growth [2]: 1.03
- normalized growth [3]: 1.02
- normalized growth [4]: 1.02
- normalized growth [5]: 1.03
- normalized growth [6]: 1.06
- normalized growth [7]: 1.02
- normalized growth [8]: 1.02
- normalized growth [9]: 1.09
- normalized growth [10]: 0.995
- normalized growth [11]: 1.06
- normalized growth [12]: 1.05
- normalized growth [13]: 1.02
- normalized growth [14]: 1.03
- normalized growth [15]: 1.04
- normalized growth [16]: 1.08
- normalized growth [17]: 1.01
- normalized growth [18]: 1.01
- normalized growth [19]: 1.01
- normalized growth (locus YMR307W, strain GAS1, active compounds read low): 1.1
- normalized growth [20]: 1.05
- normalized growth [21]: 1.03
- normalized growth [22]: 1.01
- normalized growth [23]: 1.04
- normalized growth [24]: 1.07
- normalized growth [25]: 0.991
- normalized growth [26]: 1.01
- normalized growth [27]: 1.15

SMILES: COC(=O)c1ccc(C#Cc2ccccc2)o1
- normalized growth [1]: 0.9 (active)
- normalized growth [2]: 0.884 (active)
- normalized growth [3]: 0.771 (active)
- normalized growth [4]: 0.846 (active)
- normalized growth (locus YDL134C, strain PPH21, active compounds read low): 0.589 (active)
- normalized growth [5]: 0.834
- normalized growth [6]: 0.713 (active)
- normalized growth [7]: 0.89 (active)
- normalized growth [8]: 0.961
- normalized growth [9]: 0.323 (active)
- normalized growth [10]: 0.902 (active)
- normalized growth (locus YJL187C, strain SWE1, active compounds read low): 0.913 (active)
- normalized growth [11]: 0.822 (active)
- normalized growth [12]: 0.875 (active)
- normalized growth (locus YKL190W, strain CNB1, active compounds read low): 0.731 (active)
- normalized growth [13]: 0.55 (active)
- normalized growth [14]: 0.992
- normalized growth [15]: 0.325 (active)
- normalized growth [16]: 0.584 (active)
- normalized growth [17]: 0.787 (active)
- normalized growth [18]: 0.88 (active)
- normalized growth [19]: 0.904 (active)
- normalized growth (locus YNL128W, strain TEP1, active compounds read low): 0.927
- normalized growth [20]: 0.815 (active)
- normalized growth [21]: 0.654 (active)
- normalized growth [22]: 0.972
- normalized growth [23]: 0.793 (active)
- normalized growth [24]: 0.349 (active)
- normalized growth [25]: 0.767 (active)
- normalized growth [26]: 0.678 (active)
- normalized growth [27]: 0.457 (active)

SMILES: CN(C)/C=C/C(=O)c1ccc(C#Cc2ccccc2)cc1
- normalized growth (locus YAR019C, strain CDC15, active compounds read low): 0.982
- normalized growth (locus YBL105C, strain PKC1, active compounds read low): 0.986
- normalized growth (locus YBR135W, strain CKS1, active compounds read low): 0.967
- normalized growth (locus YBR136W, strain MEC1, active compounds read low): 0.984
- normalized growth (locus YBR160W, strain CDC28, active compounds read low): 0.97
- normalized growth (locus YDL017W, strain CDC7, active compounds read low): 0.977
- normalized growth (locus YDL028C, strain MPS1, active compounds read low): 0.98
- normalized growth [4]: 0.982
- normalized growth (locus YDL108W, strain KIN28, active compounds read low): 0.986
- normalized growth (locus YDL132W, strain cdc53, active compounds read low): 0.968
- normalized growth (locus YDL214C, strain PRR2, active compounds read low): 0.987
- normalized growth (locus YDR052C, strain DBF4, active compounds read low): 0.974
- normalized growth (locus YDR054C, strain cdc34, active compounds read low): 0.975
- normalized growth (locus YDR226W, strain ADK1, active compounds read low): 0.972
- normalized growth (locus YDR477W, strain SNF1, active compounds read low): 0.958
- normalized growth (locus YER123W, strain YCK3, active compounds read low): 0.955
- normalized growth (locus YER133W, strain GLC7, active compounds read low): 0.981
- normalized growth (locus YFL009W, strain cdc4, active compounds read low): 0.965
- normalized growth (locus YFL029C, strain CAK1, active compounds read low): 0.976
- normalized growth (locus YFR003C, strain YPI1, active compounds read low): 0.993
- normalized growth (locus YFR019W, strain FAB1, active compounds read low): 0.981
- normalized growth (locus YFR028C, strain CDC14, active compounds read low): 0.98
- normalized growth (locus YGR040W, strain KSS1, active compounds read low): 0.967
- normalized growth (locus YGR052W, strain FMP48, active compounds read low): 1.08
- normalized growth (locus YGR092W, strain DBF2, active compounds read low): 1.01
- normalized growth [9]: 0.874
- normalized growth (locus YHR079C, strain IRE1, active compounds read low): 0.99
- normalized growth (locus YHR082C, strain KSP1, active compounds read low): 1.05
- normalized growth (locus YHR205W, strain SCH9, active compounds read low): 0.987
- normalized growth (locus YIL147C, strain SLN1, active compounds read low): 0.982
- normalized growth (locus YJL095W, strain BCK1, active compounds read low): 0.935
- normalized growth (locus YJL128C, strain PBS2, active compounds read low): 0.953
- normalized growth (locus YJL157C, strain FAR1, active compounds read low): 0.989
- normalized growth (locus YJR016C, strain ILV3, active compounds read low): 0.974
- normalized growth (locus YJR066W, strain TOR1 (second series), active compounds read low): 0.934
- normalized growth (locus YJR066W, strain TOR1, active compounds read low): 0.94
- normalized growth (locus YKL048C, strain ELM1, active compounds read low): 0.979
- normalized growth (locus YKL067W, strain YNK1, active compounds read low): 0.974
- normalized growth (locus YKL101W, strain HSL1, active compounds read low): 0.986
- normalized growth (locus YKL193C, strain SDS22, active compounds read low): 0.976
- normalized growth (locus YKL203C, strain TOR2, active compounds read low): 1
- normalized growth (locus YLR113W, strain HOG1, active compounds read low): 0.972
- normalized growth (locus YLR133W, strain CKI1, active compounds read low): 0.987
- normalized growth (locus YLR403W, strain SFP1, active compounds read low): 0.97
- normalized growth (locus YML070W, strain DAK1, active compounds read low): 0.967
- normalized growth (locus YMR001C, strain CDC5, active compounds read low): 0.984
- normalized growth (locus YMR205C, strain PFK2 (second series), active compounds read low): 0.994
- normalized growth (locus YMR277W, strain FCP1, active compounds read low): 0.973
- normalized growth (locus YNL006W, strain LST8, active compounds read low): 0.962
- normalized growth (locus YNL020C, strain ARK1, active compounds read low): 0.992
- normalized growth (locus YNL161W, strain CBK1, active compounds read low): 0.965
- normalized growth (locus YNL183C, strain NPR1, active compounds read low): 0.939
- normalized growth (locus YNL207W, strain RIO2, active compounds read low): 0.985
- normalized growth (locus YNL222W, strain SSU72, active compounds read low): 0.972
- normalized growth (locus YNL307C, strain MCK1 (second series), active compounds read low): 0.994
- normalized growth (locus YOL078W, strain AVO1, active compounds read low): 0.98
- normalized growth (locus YOL136C, strain PFK27, active compounds read low): 0.976
- normalized growth (locus YOR061W, strain CKA2, active compounds read low): 0.979
- normalized growth (locus YOR119C, strain RIO1, active compounds read low): 1.04
- normalized growth (locus YOR231W, strain MKK1, active compounds read low): 0.931
- normalized growth (locus YOR329C, strain SCD5, active compounds read low): 0.98
- normalized growth (locus YPL031C, strain PHO85, active compounds read low): 0.968
- normalized growth (locus YPL153C, strain RAD53, active compounds read low): 0.939
- normalized growth (locus YPL204W, strain HRR25, active compounds read low): 0.94
- normalized growth (locus YPL209C, strain IPL1, active compounds read low): 0.981
- normalized growth (locus YPL256C, strain CLN2, active compounds read low): 0.98
- normalized growth (locus YPR025C, strain CCL1, active compounds read low): 0.977
- normalized growth (locus YPR106W, strain ISR1, active compounds read low): 0.985
- normalized growth (locus YPR111W, strain DBF20, active compounds read low): 0.97
- normalized growth (strain NNK1, active compounds read low): 0.982
- normalized growth (strain TSCII, active compounds read low): 0.969
